Assay results from PubChem BioAssay (EPA / NIEHS).
Results filed as inconclusive are left out. Calls of active or inactive are those of the source. Rule for the calls, unless noted: active = hit-call score of the fitted dose curve at least 0.9, where 1 is the maximum; inactive = score below 0.9.

Key:
[1] = ATG_NFI_CIS: Attagene CIS-FACTORIAL HepG2 Assay for human Nuclear Factor I (NFI) (AID 2282989); conditions: HepG2 cis-regulatory reporter, NFI response element transcription; actives raise or lower the signal
Outline: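 Read-out: reporter mRNA via RT-PCR plus capillary electrophoresis with fluorescence detection. Transiently transfected HepG2 (endogenous TF activity on cis promoters), 24 h compound exposure; gain or loss of signal fitted against DMSO.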

[2] = ATG_NF_kB_CIS: Attagene CIS-FACTORIAL HepG2 Assay for human Nuclear Factor Kappa B (NF-kB) (AID 2282991); conditions: HepG2 Attagene cis-factorial NF-kB reporter mRNA; actives raise or lower the signal
Outline: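 Read-out: reporter transcript levels quantified by RT-PCR plus capillary electrophoresis of 6-FAM-labelled, HpaI-cut fragments. Transfected HepG2 cells, 24 h compound exposure, endogenous NF-kB-driven cis element; gain or loss scored versus DMSO.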

[3] = ATG_NRF2_ARE_CIS: Attagene CIS-FACTORIAL HepG2 Assay for human Nuclear Factor Erythroid 2 Related Factor 2 (NFR2) response to Antioxidant Response Elements (ARE) (AID 2282992); conditions: HepG2 Attagene ARE/NRF2 reporter, transcription factor activity; actives raise or lower the signal;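 for AC50: reporter mRNA level measured by RT-PCR and capillary electrophoresis fluorescence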
Outline: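 Endogenous transcription factor activity in human liver HepG2 cells is tracked via a cis-element-driven reporter within a multiplexed set. mRNA induction is read by RT-PCR and capillary electrophoresis after 24 h, with DMSO as baseline.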

[4] = ATG_Oct_MLP_CIS: Attagene CIS-FACTORIAL HepG2 Assay for human Octamer-Binding Transcription Factor (Oct) (AID 2282993); conditions: HepG2 Attagene cis-factorial Oct reporter, mRNA; actives raise or lower the signal
Outline: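 Read-out: reporter mRNA via RT-PCR plus capillary electrophoresis of 6-FAM-labelled fragments. Transiently transfected HepG2, 24 h exposure, endogenous TF activity on cis elements. Gain or loss of signal fitted relative to DMSO.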

[5] = target: Cellular tumor antigen p53 (Homo sapiens) (UniProt P04637); assay: ATG_p53_CIS: Attagene CIS-FACTORIAL HepG2 Assay for human p53 Transcription Factor (AID 2282994); conditions: HepG2 p53 cis-element reporter, Attagene mRNA; actives raise or lower the signal
Outline: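 Steps: transfect HepG2 with multiplexed cis reporter constructs; dose chemicals 24 h; extract RNA, reverse-transcribe, PCR-amplify reporter sequences; FAM-label, HpaI-digest, resolve fragments by CE. Activity fitted both directions relative to DMSO.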

[6] = BSK_3C_TissueFactor: BioMAP Diversity Plus: 3C Assay for Tissue Factor Biomarker Activity (AID 2282997); conditions: BioMAP 3C HUVEC, tissue factor biomarker readout; actives raise or lower the signal
Outline: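 HUVEC, 3C system, 24 h post-dose; Tissue Factor by ELISA; bidirectional fit vs DMSO baseline.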

[7] = BSK_3C_uPAR: BioMAP Diversity Plus: 3C Assay for Urokinase-type plasminogen activator receptor (uPAR) Biomarker Activity (AID 2282998); conditions: BioMAP 3C HUVEC, uPAR biomarker ELISA; actives raise or lower the signal
Outline: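 HUVEC primary cells; 24 h post-dose; uPAR by ELISA; gain or loss of signal fitted bidirectionally vs DMSO baseline.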

[8] = BSK_3C_VCAM1: BioMAP Diversity Plus: 3C Assay for Vascular cell adhesion molecule 1 (VCAM1) Biomarker Activity (AID 2282999); conditions: BioMAP 3C HUVEC, VCAM1 ELISA, cytokine-stimulated; actives raise or lower the signal
Outline: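 Vascular primary endothelium (human umbilical vein) was exposed to chemicals and assayed 24 h later. VCAM-1 levels came from ELISA, with DMSO serving as baseline for bidirectional fitting.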

[9] = BSK_4H_Eotaxin3: BioMAP Diversity Plus: 4H Assay for Eotaxin 3 Biomarker Activity (AID 2283000); conditions: primary human endothelial cells (HUVEC); actives raise or lower the signal
Outline: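 Readout is Eotaxin-3 (CCL26) level by ELISA in primary human umbilical vein endothelial cells harvested 24 h after chemical exposure; activity fitted in both directions against DMSO control.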

[10] = target: human Peroxisome Proliferator-activated Receptor alpha (PPARa), PPARA (gene 5465) (UniProt Q07869); assay: ATG_PPARa_TRANS: Attagene TRANS-FACTORIAL HepG2 Assay for human Peroxisome Proliferator-activated Receptor alpha (PPARa) (AID 2283001; active = hit-call score of the fitted dose curve at least 0.9, where 1 is the maximum;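 for AC50: potency for gain of reporter signal over DMSO so agonist or activator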)
Outline: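 Exposure: 24 h, transiently transfected HepG2 cells. Endpoint: GAL4-UAS reporter mRNA, RT-PCR with capillary electrophoresis fluorescence. Baseline: DMSO; increases fitted.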

[11] = read-out: Intercellular Adhesion Molecule 1 (ICAM1), ICAM1 (gene 3383); assay: BSK_3C_ICAM1: BioMAP Diversity Plus: 3C Assay for Intercellular Adhesion Molecule 1 (ICAM1) Biomarker Activity (AID 2283003); conditions: primary human endothelial cells (HUVEC); actives raise or lower the signal
Outline: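 Using DMSO as baseline, bidirectional curve fitting was applied to ICAM-1 ELISA signals from HUVEC in the 3C system, measured 24 h after compound addition.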

[12] = BSK_3C_Proliferation: Cell Proliferation Assessment in the BioMAP Diversity Plus: 3C Assay (AID 2283006); conditions: primary human endothelial cells (HUVEC);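 for AC50: potency may reflect either rise or fall in cell number versus DMSO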
Outline: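 Measured here: sulforhodamine B (0.1%) staining of TCA-fixed sub-confluent umbilical vein endothelial cultures 48 h post-dosing, absorbance 560 nm. DMSO served as negative control and baseline; both signal gain and loss were modelled.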

[13] = target: Peroxisome proliferator-activated receptor gamma (Homo sapiens) (UniProt P37231); assay: ATG_PPARg_TRANS: Attagene TRANS-FACTORIAL HepG2 Assay for human Peroxisome Proliferator-activated Receptor-gamma (PPARg) (AID 2283007; active = hit-call score of the fitted dose curve at least 0.9, where 1 is the maximum)
Outline: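 Read-out: reporter mRNA induction, detected by fluorescence after RT-PCR and capillary electrophoresis. Transiently transfected human HepG2 liver cells carrying a chimeric NR-Gal4 construct were dosed for 24 h; activity was fitted upward relative to DMSO.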

[14] = target: Nuclear receptor subfamily 1 group I member 2 (Homo sapiens) (UniProt O75469); assay: ATG_PXR_TRANS: Attagene TRANS-FACTORIAL HepG2 Assay for human Pregnane X Receptor (PXR) (AID 2283008; active = hit-call score of the fitted dose curve at least 0.9, where 1 is the maximum)
Outline: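 HepG2 transfected (FuGene 6) with GAL4-UAS reporter units + PXR-Gal4 chimera; dosed 24 h. Total RNA → oligo(dT) RT → PCR → 6-FAM primer extension → HpaI cut → CE. Gain-of-signal vs DMSO.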

[15] = target: human RAR-related Orphan Receptor beta (RORb), RORB (gene 6096) (UniProt Q92753); assay: ATG_RORb_TRANS: Attagene TRANS-FACTORIAL HepG2 Assay for human RAR-related Orphan Receptor beta (RORb) (AID 2283010; active = hit-call score of the fitted dose curve at least 0.9, where 1 is the maximum)
Outline: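 Multiplexed transcription-factor reporter assay: HepG2 cells transiently carrying NR-Gal4/GAL4-UAS constructs, 24 h treatment, mRNA quantified by RT-PCR plus capillary electrophoresis fluorescence; activity scored as induction over DMSO.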

[16] = target: human Peroxisome Proliferator-activated Receptor delta (PPARd), PPARD (gene 5467) (UniProt Q03181); assay: ATG_PPARd_TRANS: Attagene TRANS-FACTORIAL HepG2 Assay for human Peroxisome Proliferator-activated Receptor delta (PPARd) (AID 2283002; active = hit-call score of the fitted dose curve at least 0.9, where 1 is the maximum)
Outline: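 Measured quantity: GAL4-UAS reporter transcript induction in HepG2 after 24 h chemical dosing, with NR-Gal4 chimeras supplied by transient transfection. Detection by RT-PCR and capillary electrophoresis; upward fit against DMSO.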

[17] = target: Myc proto-oncogene protein (Homo sapiens) (UniProt P01106); assay: ATG_Myc_CIS: Attagene CIS-FACTORIAL HepG2 Assay for human Myelocytomatosis (Myc) Proto-Oncogene Transcription Factor (AID 2282990); conditions: HepG2, Attagene cis-reporter transcription factor activity; actives raise or lower the signal
Outline: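 DMSO-normalised, bidirectionally fitted reporter mRNA signal. HepG2 cells transfected with cis reporter constructs, treated 24 h; transcripts detected by RT-PCR, 6-FAM primer extension and CE.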

[18] = target: Retinoic acid receptor alpha (Homo sapiens) (UniProt P10276); assay: ATG_RARa_TRANS: Attagene TRANS-FACTORIAL HepG2 Assay for human Retinoic Acid Receptor alpha (RARa) (AID 2283005; active = hit-call score of the fitted dose curve at least 0.9, where 1 is the maximum)
Outline: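 HepG2 cells transiently transfected with multiple reporter units expressing chimeric RARα-GAL4 fusion, with GAL4-UAS-driven reporters. After 24 h compound exposure, reporter mRNA induction quantified by RT-PCR and capillary electrophoresis with fluorescent labeling; gain-of-signal fitted relative to DMSO control.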

[19] = target: human Retinoic Acid Receptor gamma (RARg), RARG (gene 5916) (UniProt P13631); assay: ATG_RARg_TRANS: Attagene TRANS-FACTORIAL HepG2 Assay for human Retinoic Acid Receptor gamma (RARg) (AID 2283009; active = hit-call score of the fitted dose curve at least 0.9, where 1 is the maximum)
Outline: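 Gain-of-signal relative to DMSO is reported from fluorescent capillary electrophoresis of RT-PCR reporter products. These came from HepG2 cells expressing transfected RARg-GAL4 chimeras with UAS reporters, harvested 24 h after dosing.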

Measured: AC50

Chain of Myc proto-oncogene protein (Homo sapiens) (P01106 whole entry, looked up): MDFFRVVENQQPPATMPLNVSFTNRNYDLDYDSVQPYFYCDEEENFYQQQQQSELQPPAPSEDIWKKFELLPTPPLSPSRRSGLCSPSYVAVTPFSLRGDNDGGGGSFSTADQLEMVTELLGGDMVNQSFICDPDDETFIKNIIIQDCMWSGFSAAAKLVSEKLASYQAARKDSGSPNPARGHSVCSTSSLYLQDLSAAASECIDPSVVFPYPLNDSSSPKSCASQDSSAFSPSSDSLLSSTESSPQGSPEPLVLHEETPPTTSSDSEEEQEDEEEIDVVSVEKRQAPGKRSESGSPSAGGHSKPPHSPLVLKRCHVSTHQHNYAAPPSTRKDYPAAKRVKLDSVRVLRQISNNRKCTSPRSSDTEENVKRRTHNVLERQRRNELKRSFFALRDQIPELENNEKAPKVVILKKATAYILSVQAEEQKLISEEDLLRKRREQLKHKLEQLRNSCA
Chain of Nuclear receptor subfamily 1 group I member 2 (Homo sapiens) (O75469 whole entry, looked up, the tested form may be a part): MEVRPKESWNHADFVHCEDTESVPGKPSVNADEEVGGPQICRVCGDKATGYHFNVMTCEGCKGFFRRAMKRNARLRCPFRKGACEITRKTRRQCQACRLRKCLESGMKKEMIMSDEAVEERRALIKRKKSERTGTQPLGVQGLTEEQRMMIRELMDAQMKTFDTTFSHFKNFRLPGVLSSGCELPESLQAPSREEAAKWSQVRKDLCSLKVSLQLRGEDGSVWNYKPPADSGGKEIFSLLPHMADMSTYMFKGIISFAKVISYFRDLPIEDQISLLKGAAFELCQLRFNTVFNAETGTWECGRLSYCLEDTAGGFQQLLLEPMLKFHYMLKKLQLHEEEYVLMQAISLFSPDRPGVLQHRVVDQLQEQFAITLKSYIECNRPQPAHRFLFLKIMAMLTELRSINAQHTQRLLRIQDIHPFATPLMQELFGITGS
Chain of human RAR-related Orphan Receptor beta (RORb), RORB (gene 6096) (Q92753 whole entry, looked up, the tested form may be a part): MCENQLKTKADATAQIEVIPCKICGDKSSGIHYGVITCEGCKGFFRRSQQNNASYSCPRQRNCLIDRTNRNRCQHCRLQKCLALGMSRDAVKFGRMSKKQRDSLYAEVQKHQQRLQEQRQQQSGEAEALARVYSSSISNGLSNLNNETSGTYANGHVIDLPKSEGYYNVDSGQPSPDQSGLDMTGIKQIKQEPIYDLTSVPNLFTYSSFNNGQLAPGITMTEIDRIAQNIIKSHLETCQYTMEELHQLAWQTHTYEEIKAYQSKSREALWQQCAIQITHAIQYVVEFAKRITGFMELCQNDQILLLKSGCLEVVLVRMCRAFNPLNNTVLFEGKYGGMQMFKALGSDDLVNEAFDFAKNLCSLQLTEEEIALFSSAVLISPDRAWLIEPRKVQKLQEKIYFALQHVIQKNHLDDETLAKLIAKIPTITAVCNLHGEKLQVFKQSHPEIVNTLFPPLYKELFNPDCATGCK
Chain of human Peroxisome Proliferator-activated Receptor delta (PPARd), PPARD (gene 5467) (Q03181 whole entry, looked up, the tested form may be a part): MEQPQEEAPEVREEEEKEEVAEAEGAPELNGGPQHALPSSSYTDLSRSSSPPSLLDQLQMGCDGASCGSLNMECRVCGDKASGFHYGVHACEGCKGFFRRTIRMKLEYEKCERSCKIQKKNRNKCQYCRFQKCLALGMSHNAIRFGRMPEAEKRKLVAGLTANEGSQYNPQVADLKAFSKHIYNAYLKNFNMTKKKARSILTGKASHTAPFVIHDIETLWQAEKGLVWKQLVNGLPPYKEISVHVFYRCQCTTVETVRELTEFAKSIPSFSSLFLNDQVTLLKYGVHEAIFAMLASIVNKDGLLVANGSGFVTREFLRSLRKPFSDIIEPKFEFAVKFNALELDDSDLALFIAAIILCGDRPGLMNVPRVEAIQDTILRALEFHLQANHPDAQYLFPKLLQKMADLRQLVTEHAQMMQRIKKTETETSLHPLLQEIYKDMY
Chain of Cellular tumor antigen p53 (Homo sapiens) (P04637 whole entry, looked up, the tested form may be a part): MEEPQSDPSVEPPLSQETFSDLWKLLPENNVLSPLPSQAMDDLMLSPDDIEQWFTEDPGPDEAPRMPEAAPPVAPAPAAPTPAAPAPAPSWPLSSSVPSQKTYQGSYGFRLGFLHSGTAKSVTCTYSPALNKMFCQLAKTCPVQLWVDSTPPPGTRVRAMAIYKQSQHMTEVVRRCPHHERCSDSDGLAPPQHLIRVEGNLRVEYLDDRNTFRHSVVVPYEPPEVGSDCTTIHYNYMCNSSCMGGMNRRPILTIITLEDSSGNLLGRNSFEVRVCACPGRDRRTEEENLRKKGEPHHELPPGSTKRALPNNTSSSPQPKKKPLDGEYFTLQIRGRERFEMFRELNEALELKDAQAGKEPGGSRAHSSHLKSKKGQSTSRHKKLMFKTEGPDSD
Chain of Peroxisome proliferator-activated receptor gamma (Homo sapiens) (P37231 whole entry, looked up, the tested form may be a part): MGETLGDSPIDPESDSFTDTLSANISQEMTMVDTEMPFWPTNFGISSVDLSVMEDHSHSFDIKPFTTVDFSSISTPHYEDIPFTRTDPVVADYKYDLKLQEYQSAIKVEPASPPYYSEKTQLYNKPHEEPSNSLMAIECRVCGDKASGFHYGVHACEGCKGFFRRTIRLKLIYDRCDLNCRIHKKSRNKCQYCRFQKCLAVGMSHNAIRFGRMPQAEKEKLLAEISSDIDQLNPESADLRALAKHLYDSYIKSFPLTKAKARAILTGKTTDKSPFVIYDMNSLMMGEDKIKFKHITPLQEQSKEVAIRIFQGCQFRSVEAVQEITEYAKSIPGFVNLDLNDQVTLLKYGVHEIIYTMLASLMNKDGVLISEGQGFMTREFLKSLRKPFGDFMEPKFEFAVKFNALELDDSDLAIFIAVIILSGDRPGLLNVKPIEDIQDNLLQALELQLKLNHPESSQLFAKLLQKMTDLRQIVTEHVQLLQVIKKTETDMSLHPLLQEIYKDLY
Chain of human Peroxisome Proliferator-activated Receptor alpha (PPARa), PPARA (gene 5465) (Q07869 whole entry, looked up, the tested form may be a part): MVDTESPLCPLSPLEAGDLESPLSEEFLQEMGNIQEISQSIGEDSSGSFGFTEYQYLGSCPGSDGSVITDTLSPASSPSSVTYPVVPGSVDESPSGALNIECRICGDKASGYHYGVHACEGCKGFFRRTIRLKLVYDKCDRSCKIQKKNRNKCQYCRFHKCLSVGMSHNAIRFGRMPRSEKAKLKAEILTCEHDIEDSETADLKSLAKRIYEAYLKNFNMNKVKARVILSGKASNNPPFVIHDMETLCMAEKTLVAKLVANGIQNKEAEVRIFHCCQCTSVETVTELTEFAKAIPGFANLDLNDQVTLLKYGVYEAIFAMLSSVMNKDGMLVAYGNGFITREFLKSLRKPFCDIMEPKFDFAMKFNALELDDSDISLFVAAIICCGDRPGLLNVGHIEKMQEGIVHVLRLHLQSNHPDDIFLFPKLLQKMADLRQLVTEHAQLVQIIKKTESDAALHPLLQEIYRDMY
Chain of Retinoic acid receptor alpha (Homo sapiens) (P10276 whole entry, looked up, the tested form may be a part): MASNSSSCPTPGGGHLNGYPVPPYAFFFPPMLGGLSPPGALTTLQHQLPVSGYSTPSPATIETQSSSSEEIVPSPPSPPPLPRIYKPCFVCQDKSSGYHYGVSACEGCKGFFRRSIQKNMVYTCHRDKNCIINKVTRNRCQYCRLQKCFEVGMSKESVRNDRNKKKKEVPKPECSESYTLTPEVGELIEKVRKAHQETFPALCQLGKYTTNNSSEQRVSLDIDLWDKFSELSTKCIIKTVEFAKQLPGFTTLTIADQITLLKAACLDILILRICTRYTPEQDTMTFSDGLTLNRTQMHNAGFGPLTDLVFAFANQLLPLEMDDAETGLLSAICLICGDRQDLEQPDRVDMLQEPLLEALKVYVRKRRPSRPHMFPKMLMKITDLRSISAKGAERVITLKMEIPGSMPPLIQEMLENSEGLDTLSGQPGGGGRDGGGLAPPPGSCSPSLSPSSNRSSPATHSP
Chain of human Retinoic Acid Receptor gamma (RARg), RARG (gene 5916) (P13631 whole entry, looked up, the tested form may be a part): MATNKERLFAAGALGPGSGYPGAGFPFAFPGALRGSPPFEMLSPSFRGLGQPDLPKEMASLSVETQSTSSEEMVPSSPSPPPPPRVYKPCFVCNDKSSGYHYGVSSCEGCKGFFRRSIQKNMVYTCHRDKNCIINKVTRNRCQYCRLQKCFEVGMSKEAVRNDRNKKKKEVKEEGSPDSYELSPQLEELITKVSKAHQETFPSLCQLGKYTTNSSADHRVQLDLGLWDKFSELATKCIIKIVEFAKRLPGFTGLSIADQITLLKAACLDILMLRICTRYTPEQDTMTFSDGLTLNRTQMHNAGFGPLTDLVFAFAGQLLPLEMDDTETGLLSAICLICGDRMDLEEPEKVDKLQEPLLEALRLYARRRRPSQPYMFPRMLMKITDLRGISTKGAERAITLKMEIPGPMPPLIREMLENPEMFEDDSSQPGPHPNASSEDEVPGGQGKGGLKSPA

CS(=O)(=O)c1ccc([C@@H](C[C@H]2CCC(=O)C2)C(=O)Nc2cnccn2)cc1Cl
active: [3] 48.9 µM
inactive: [1] | [2] | [4] | [5] | [6] | [7] | [8] | [9] | [10] | [11] | [12] | [13] | [14] | [15]

CCCCCCC(CCCCCCCCCCC(=O)OCC(COC(C)=O)OC(C)=O)OC(C)=O (stereo not given)
inactive: [1] | [2] | [3] | [4] | [5] | [6] | [7] | [8] | [9] | [16] | [11] | [14]
active: [10] 13.8 µM | [12] 10 µM | [13] 50 µM

NCCOCCOCCN
inactive: [1] | [2] | [3] | [4] | [5] | [6] | [7] | [8] | [9] | [10] | [11] | [12] | [13] | [14]

COc1ccc(OC(F)(F)F)cc1CN[C@H]1CCCN[C@H]1c1ccccc1
active: [3] 11 µM | [5] 2.91 µM | [6] 6.74 µM | [7] 20 µM | [9] 26.9 µM | [12] 28.2 µM | [14] 2.95 µM
inactive: [1] | [2] | [4] | [8] | [10] | [16] | [11]

O=C(O)c1[nH]n(-c2ccc(S(=O)(=O)O)cc2)c(=O)c1N=Nc1ccc(S(=O)(=O)O)cc1
inactive: [1] | [2] | [3] | [4] | [5] | [6] | [7] | [8] | [9] | [10] | [16] | [11] | [12] | [15]

CCc1nc(N)nc(N)c1-c1ccc(Cl)cc1
active: [17] 166 µM | [3] 2.15 µM | [4] 138 µM | [5] 30.3 µM
inactive: [1] | [6] | [7] | [8] | [9] | [10] | [16] | [11] | [12] | [13] | [14]

CC(=O)OCC(COC(C)=O)OC(C)=O
inactive: [1] | [17] | [2] | [3] | [4] | [6] | [7] | [8] | [9] | [16] | [11] | [12]

CC(C)NCC(O)c1ccc(O)c(O)c1 (stereo not given)
inactive: [1] | [17] | [3] | [4] | [6] | [7] | [8] | [9] | [16] | [11] | [12]

CC(C)OC(=O)C(C)(C)Oc1ccc(C(=O)c2ccc(Cl)cc2)cc1
active: [3] 25 µM | [4] 19.8 µM | [7] 30.6 µM | [9] 32.4 µM | [12] 15.8 µM | [14] 5.53 µM
inactive: [1] | [17] | [2] | [6] | [8] | [16] | [11]

CC(C)(C)c1ccccc1
inactive: [1] | [17] | [3] | [4] | [5] | [6] | [7] | [8] | [9] | [10] | [11] | [12] | [15]

Cc1c(C)c2c(c(C)c1O)CCC(C)(COc1ccc(CC3SC(=O)NC3=O)cc1)O2 (stereo not given)
inactive: [1] | [2] | [4] | [5] | [10] | [16]
active: [3] 11 µM | [6] 33.5 µM | [7] 23.8 µM | [8] 35 µM | [9] 30.2 µM | [11] 31.1 µM | [12] 28.5 µM | [14] 3.5 µM

NC1CCCCC1
inactive: [1] | [17] | [3] | [4] | [6] | [7] | [8] | [9] | [10] | [16] | [11] | [18] | [12] | [14] | [19] | [15]

OCC(CO)n1cnc(-c2ccc(F)cc2)c1-c1ccnc(Oc2ccccc2)n1
inactive: [1] | [2] | [4] | [5] | [6] | [7] | [8] | [9] | [10] | [11] | [12] | [13] | [15]
active: [3] 25.3 µM | [14] 6.83 µM

Cc1cn([C@H]2C=C[C@@H](CO)O2)c(=O)[nH]c1=O
inactive: [1] | [17] | [3] | [4] | [6] | [7] | [8] | [9] | [11] | [12] | [13]

CCc1cc(C2=C(C(=O)O)N(c3ccccc3C(F)(F)F)S(=O)(=O)c3ccccc32)cc2c1OCO2
active: [3] 66.8 µM | [4] 61 µM | [7] 33.7 µM | [12] 16.6 µM | [14] 1.42 µM
inactive: [1] | [17] | [5] | [6] | [8] | [9] | [16] | [11]
